# Source: PubChem BioAssay (National Center for Advancing Translational Sciences (NCATS))
# The sample as a whole holds a higher share of hits than the screen did.
# Shiga inhibitor – inhibitors of Shiga toxin in Vero cells; Vero cells, Shiga toxin protein synthesis inhibition reporter; inhibition, % at 38.7 µM; hit rate 9.2% among 290,000; AID 2315; in the data active means inhibition mostly above about 28%, no sharp cut-off; inactive means mostly below about 43%
# CHX counter – affects cycloheximide protein synthesis inhibition readout, counter-screen. cell reporter, cycloheximide protein synthesis inhibition counterscreen. max response, %. hit rate 12% among 300,000. AID 2314; in the data active means max response mostly above about 13%, no sharp cut-off; inactive means mostly below about 14%; further: read at 38.3 µM for the half of the compounds with a filed dose
# LASV entry inh – Lassa virus entry inhibition; AID 540256; Potency, µM (top dose mostly 37.9 µM), usual class: inhibitors; hit rate 1.2% among 300,000; Lassa virus pseudotype entry inhibition, cell reporter; calls by dose curve; tested in HEK293 cells; further: nearly all actives have a fitted effect of over 50% in size
# Vaccinia Venus – inhibitors of vaccinia virus (Venus reporter); Vaccinia virus Venus reporter expression, fluorescence; Potency, µM (titrated, usually from 36.5 µM), usual class: inhibitors; hit rate 0.46% among 330,000; AID 720580; calls by dose curve; tested in A549 cells; further: nearly all actives have a fitted effect of over 30% in size
# Vaccinia mCherry – vaccinia inhibition (mCherry reporter). Potency, µM (series often up to 36.5 µM), actives largely listed as inhibitors. hit rate 0.63% among 310,000. Vaccinia virus mCherry reporter infection, fluorescence; calls by dose curve; tested in A549 cells; further: nearly all actives have a fitted effect of over 35% in size
# MARV entry inh – inhibitors of Marburg virus binding or cell entry; Marburg virus pseudotyped entry inhibition, cell reporter; Potency, µM (top dose mostly 37.8 µM), actives largely listed as inhibitors; hit rate 1.8% among 300,000; calls by dose curve; tested in HEK293 cells
# Hits are given with their value; n = inactive; u = inconclusive; x = no result shown; + = active, no number; ! = a repeat was not active; [ ] = another dose, or the depositor's remark.
SMILES,Shiga inhibitor,CHX counter,LASV entry inh,Vaccinia Venus,Vaccinia mCherry,MARV entry inh
Cc1ccc(N2CC(C(=O)Nc3nnc(SCC(N)=O)s3)CC2=O)cc1C (stereo unspecified),n,n,n,n,n,n
Cc1ccnc2ccc3ccccc3c12,x,x,x,n,n,x
Cc1nc2c(-c3ccc(F)cc3)cnn2c(N)c1-c1ccc(F)cc1,93.0,61.1,n,u,n,5.01µM
Cc1ccc(NC(=O)CN2C(=O)NC(C)(CC(C)C)C2=O)cc1F (stereo unspecified),x,x,n,n,n,n
O=[N+]([O-])c1ccc(CSc2nnc(SCc3ccccc3)s2)cc1,n,n,n,n,n,n
CCCCNC(=O)C1c2ccccc2OCC(=O)N1C1CC1 (stereo unspecified),x,x,x,n,n,x
COc1cccc(NC(=O)C(=O)NCCc2sc(-c3cccc(C)c3)nc2C)c1,x,x,n,n,n,x
Cc1ccc(N(CC(=O)N2CCN(c3ccc(F)cc3)CC2)S(=O)(=O)c2c(C)noc2C)cc1,n,n,u,n,n,u
c1nc(Nc2ccc(N3CCOCC3)cc2)c2ccsc2n1,69.3,50.4,n,n,u,n
Cc1ccc(C(=O)Nc2ccc(N3CCN(S(C)(=O)=O)CC3)cc2)cc1,n,n,n,n,n,u
CCc1c(C)c2ccc(O)c(CN3CCN(c4ccccc4)CC3)c2oc1=O,x,x,u,n,n,u
CSCCC(=O)Nc1ccc(C(C)=O)cc1,n,27,n,n,n,u
Cc1cccc(C2NC(=O)c3ccccc3N2)c1 (stereo unspecified),x,x,n,n,n,u
CCOc1ccc(N2C(=O)NC(=O)/C(=C\c3ccc(N4CCOCC4)cc3C)C2=O)cc1,n,n,n,n,n,n
COC(=O)COc1ccc2cc(-c3ccccc3)c(=O)oc2c1,n,n,x,x,x,x
CSc1ccccc1C(=O)N1CCc2ccccc2C1,n,16.3,n,n,n,u
COc1ccc(OCc2cc(C(=O)NCC(C)Oc3cccnc3)no2)c(Cl)c1 (stereo unspecified),43,32,u,n,n,u
COc1ccc(N2Cc3ccccc3C2=NC(=O)c2cncc(Br)c2)cc1,71,40,n,x,x,n
COc1ccc(OCc2cc(C(=O)NC(C)Cc3cnccn3)no2)c(Cl)c1 (stereo unspecified),72,31,x,x,x,x
CCOc1ccc(C2C(C(=O)c3ccco3)=C(O)C(=O)N2Cc2cccnc2)cc1OC (stereo unspecified),n,n,n,n,x,n
Cc1ccccc1CN(C)C[C@@H]1OCc2cnnn2CCCC(=O)N([C@H](C)CO)C[C@H]1C,x,x,x,n,n,x
CN1Cc2sc(NC(=S)NC(=O)c3ccccc3)c(C#N)c2CC1(C)C,n,47,u,n,n,u
CC(C)(C)C1CCC(=NNC(=O)CN(c2ccccc2)S(C)(=O)=O)CC1 (stereo unspecified),89.9,43.0,n,n,n,n
COC(=O)c1sc(NC(=O)/C=C/c2ccccc2Cl)nc1C,n,n,n,n,n,u
COc1ccccc1NC(=O)c1cc2c(C)nn(-c3ccccc3)c2s1,x,x,n,n,n,u
SMILES,Shiga inhibitor,CHX counter,LASV entry inh,Vaccinia Venus,Vaccinia mCherry,MARV entry inh
COc1ccc(-c2cn3cc(C(F)(F)F)cc(Cl)c3n2)cc1,80,56,u,n,n,u
CCOc1ccc(-c2cc(C(=O)NCc3ccc(OC)cc3)c3c(-c4ccc(F)cc4)[nH]nc3n2)cc1,x,x,u,n,n,x
CCOC(=O)c1cc(-c2ccc3c(c2)OCCO3)n[nH]1,61.3,47.8,u,u,n,5.62µM
COc1cccc(-c2cc(C(=O)N3C(C)CCCC3C)no2)c1 (stereo unspecified),72,100,n,x,x,u
CCN1CCC(NC(=O)Nc2cc(Cl)ccc2OC)CC1,n,n,n,n,n,7.1µM
CC(=O)c1ccc(NC(=O)COc2ccc3c(c2)OCO3)cc1,n,19.3,n,n,n,n
COc1ccc(Nc2nc(-c3cccs3)cs2)c(OC)c1,106,46,n,x,x,n
COC(=O)c1ccc(COc2cc(C)ccc2C)o1,91,46,x,x,x,x
O=C(N/N=C/c1ccccc1O)c1ccncc1,x,x,x,n,n,x
Brc1ccccc1-c1nnc(COc2ncnc3ccccc23)o1,n,n,n,n,n,n
Cc1cccc(C(=O)N(c2ccccn2)C(C)c2ccco2)c1 (stereo unspecified),n,n,n,n,n,n
O=C(O)CSCC(=O)Nc1ccc(C(=O)O)cc1,n,n,n,n,n,n
COC(=O)c1sc(-c2ccccc2)cc1NC(=O)c1cccc(F)c1,x,x,n,n,n,n
COc1ccccc1CCNC(=O)C1CCC(=O)N(Cc2ccccc2OC)C1 (stereo unspecified),n,15,n,n,n,n
C/C(=N\NC(=S)Nc1ccccc1C)c1ccc(O)cc1,n,13,n,n,n,n
CCc1nonc1NC(=O)c1oc2ccc(F)cc2c1C,n,18,u,n,n,n
O=C1COc2ccc(S(=O)(=O)Nc3ccc(F)cc3)cc2N1,n,n,n,n,n,n
Cc1ccc(S(=O)(=O)c2c(C)nn(C(C)(C)C)c2OC(=O)C(C)(C)C)cc1,n,n,u,n,x,u
COc1cccc(CN(C)C(=O)c2ccc(COc3ccc(Cl)cc3)cc2)c1OC,86.8,67.0,n,n,n,n
CCN(CC)c1ccc(/C=N/NC(=O)c2cnccn2)cc1,108,42,u,u,n,u
Clc1ccc(Cc2nnc(-c3ccccc3Br)o2)cc1,38.8,21.8,n,n,n,n
COc1ccc(CNS(=O)(=O)c2ccc3c(c2)N(C(C)=O)CC(C)S3)cc1 (stereo unspecified),n,n,u,n,n,u
CC[N+](C)(C)c1ccc(/C=C/c2ccnc3ccccc23)cc1,x,x,x,n,n,x
Nc1ccc(N=Nc2ccccc2)c2cccnc12,89.9,47.9,x,x,x,x
CN(c1ccccc1)S(=O)(=O)c1cccc(C(=O)OCC(=O)NCc2ccco2)c1,n,n,n,n,n,n
SMILES,Shiga inhibitor,CHX counter,LASV entry inh,Vaccinia Venus,Vaccinia mCherry,MARV entry inh
CCOc1cccc(CN2CCCC(C(=O)c3cc(Cl)ccc3OC)C2)c1O (stereo unspecified),n,n,u,n,n,u
N=C1CCCN1CC(=O)c1ccc(Br)cc1,+,46,n,n,n,u
O=C(CCC1CCN(C(=O)c2cc(C(F)(F)F)ccc2Cl)CC1)NC1CC1,n,n,x,x,x,x
CCOc1ccccc1NC(=O)C1CCN(S(=O)(=O)c2cccs2)CC1,x,x,n,n,n,n
CCOC(=O)C(O)(c1ccc(N(CC)C(=O)OC)cc1)C(F)(F)F (stereo unspecified),n,n,u,x,x,n
Cc1ccc(OCCn2ncc3ccccc3c2=O)c(C)c1,n,15,x,x,x,n
Cc1ccc(OCCC(=O)OC(C)C(=O)NC2CC2)cc1 (stereo unspecified),x,x,n,n,n,n
O=C(NNC(=O)c1ccccc1C(=O)O)c1cc2ccccc2o1,n,n,x,x,x,x
COc1cc(O)c(C(=O)/C=C/c2ccccc2)c(OC)c1,69.7,34.1,x,u,u,x
Cc1ccsc1C(=O)OCC(=O)N1CCOCC1,73,35,u,n,n,u
O=C(Nc1ncccc1O)c1ccc(Oc2ccccc2)cc1,71,52,u,n,u,n
